Where a name gives a salt, the structure may show the parent alone.

The first experiment has as its system Escherichia coli IAI1. Briefly: growth (OD595) fold change vs plate DMSO controls (fold change (ratio)); higher = more growth. The note with it: incubation time: 27 h, anaerobic, 37 °C. In a few lines: (§1)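 Anaerobic 27 h, 37 °C mGAM 96-well cultures were shaken, then read for absorbance at 595 nm. Values were blank-subtracted and corrected for compound background using 20 µM compound solutions in water. A calibration factor of 5 converted them to OD. Growth is the fold change versus the median of plate DMSO controls. Fold changes above 1.5 were set to NA, and values are the mean of 2 biological replicates.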
As for `CC(=O)N[C@@H](CCC(N)=O)C(=O)O` [Acetyl-L-glutamine] (20 µM), the growth stood at 0.982. Regarding `CC(=O)N(CC(O)CO)c1c(I)c(C(=O)NCC(O)CO)c(I)c(C(=O)NCC(O)CO)c1I` (centres undefined) [Iohexol] (20 µM), the growth was determined as 1.02. For the compound `Cc1cc2nc3c(=O)[nH]c(=O)nc-3n(C[C@H](O)[C@H](O)[C@H](O)CO)c2cc1C` [Riboflavine] (20 µM), the growth was 0.982.

Turning to `CC(=O)CC(c1ccc([N+](=O)[O-])cc1)c1c(O)c2ccccc2oc1=O` (centres undefined) [Acenocoumarol] (20 µM), the growth was found to be 1.02. The same measure, in the same setting: the same measure for `O=C1CCc2ccc(OCCCCN3CCN(c4cccc(Cl)c4Cl)CC3)cc2N1` [Aripiprazole] (20 µM): 1.03.

As for `Nc1nc(/C(=C/CC(=O)O)C(=O)N[C@@H]2C(=O)N3C(C(=O)O)=CCS[C@H]23)cs1` [Ceftibuten] (20 µM), the growth stood at 1.06. As for `C=C(CC)C(=O)c1ccc(OCC(=O)O)c(Cl)c1Cl` [Ethacrynic acid] (20 µM), the growth worked out at 0.984.

As for `C[C@H](N[C@@H](CCc1ccccc1)C(=O)O)C(=O)N1CCC[C@H]1C(=O)O` [Enalaprilat dihydrate] (20 µM), the growth was determined as 0.971. Turning to `O=C1c2ccccc2S(=O)(=O)N1CCCCN1CCN(c2ncccn2)CC1` [Ipsapirone] (20 µM), the growth was found to be 0.977.

Take `Cn1c(=O)c2c(ncn2CC2OCCO2)n(C)c1=O` [Doxofylline] (20 µM): the growth was found to be 0.975.

In the next experiment the test system is Klebsiella aerogenes DSM 30053. The experiment is described as above. Particulars: incubation time: 27 h, anaerobic, 37 °C. In a few lines:
as §1
As to `CC(=O)S[C@@H]1CC2=CC(=O)CC[C@]2(C)[C@H]2CC[C@@]3(C)[C@@H](CC[C@@]34CCC(=O)O4)[C@H]12` [Spironolactone] (20 µM), the growth worked out at 0.916. Still for that read-out and setting: under `COC(=O)C1=C(C)NC(C)=C(C(=O)OCCN2CCN(C(c3ccccc3)c3ccccc3)CC2)C1c1cccc([N+](=O)[O-])c1` (centres undefined) [Manidipine Dihydrochloride] (20 µM) stands 1; under `CC(=O)NS(=O)(=O)c1ccc(NC(=O)c2ccccc2C(=O)O)cc1` [Phthalylsulfacetamide] (20 µM), 1.03. With `CN(C/C=C/C#CC(C)(C)C)Cc1cccc2ccccc12` [Terbinafine] (20 µM), the growth stood at 0.972. The same measure, in the same setting: the same measure for `Nc1nc2[nH]cnc2c(=S)[nH]1` [Tioguanine] (20 µM): 1.09; for `CC(=O)OCC(=O)[C@@]12N=C(C)O[C@@H]1C[C@H]1[C@@H]3CCC4=CC(=O)C=C[C@]4(C)[C@H]3[C@@H](O)C[C@@]12C` [Deflazacort] (20 µM): 0.986. `CCCCOCCOCCOCc1cc2c(cc1CCC)OCO2` [Piperonyl butoxide] (20 µM): the growth worked out at 1.09. In the case of `O=C(Cn1ccnc1[N+](=O)[O-])NCCO` [Etanidazole] (20 µM), the growth is 1.06.

With `CCN(CC)CCNC(=O)c1cc(Cl)c(N)cc1OC` [Metoclopramide monohydrochloride] (20 µM), the growth was determined as 1. `CCN(CC)CCNC(C(=O)OCCC(C)C)c1ccccc1` (centres undefined) [Camylofine chlorhydrate] (20 µM): the growth came to 1.02. Same read-out and setting: the same measure for `Cc1cc(C)nc(NS(=O)(=O)c2ccc(N)cc2)n1` [Sulfamethazine sodium salt] (20 µM): 0.984. Same read-out and setting: under `C/C(O)=C(\C#N)C(=O)Nc1ccc(C(F)(F)F)cc1` [Teriflunomide] (20 µM) stands 1.01. As to `NC[C@@H]1O[C@@H](O[C@H]2[C@H](O)[C@@H](O[C@H]3O[C@H](CO)[C@@H](O)[C@H](N)[C@H]3O)[C@H](N)C[C@@H]2N)[C@@H](O)[C@H](O)[C@H]1O` [Kanamycin A sulfate] (20 µM), the growth came to 1.02.

For the compound `CN[C@@H]1[C@H](O)[C@H](NC)[C@H]2O[C@@]3(O)C(=O)C[C@@H](C)O[C@H]3O[C@@H]2[C@H]1O` [Spectinomycin dihydrochloride] (20 µM), the growth was found to be 0.93. `CCOC(=O)c1ccc(C#Cc2ccc3c(c2)C(C)(C)CCS3)nc1` [Tazarotene] (20 µM): the growth came to 0.961.

Regarding `CCCOc1ccc2[nH]c(NC(=O)OC)nc2c1` [Oxibendazol] (20 µM), the growth was determined as 0.972. As to `CCN(CCCc1ccccc1)CCCc1ccccc1` [Alverine citrate salt] (20 µM), the growth was 1.11. Regarding `CO[C@@H]1[C@@H](OC(N)=O)[C@@H](O)[C@H](Oc2ccc3c(O)c(NC(=O)c4ccc(O)c(CC=C(C)C)c4)c(=O)oc3c2C)OC1(C)C` [Novobiocin sodium salt] (20 µM), the growth is 0.747.

Turning to `CCOC(N)=O` [Urethane] (20 µM), the growth came out at 1.04. Still for that read-out and setting: the same measure for `CCN1CCN(C(=O)N[C@@H](C(=O)N[C@@H]2C(=O)N3[C@@H]2SC(C)(C)[C@@H]3C(=O)O)c2ccccc2)C(=O)C1=O` [Piperacillin sodium salt] (20 µM): 1.07; for `CC1CCc2cc(F)cc3c(=O)c(C(=O)O)cn1c23` (centres undefined) [Flumequine] (20 µM): 0.404; for `CO/N=C1\CN(c2nc3c(cc2F)c(=O)c(C(=O)O)cn3C2CC2)CC1CN` (centres undefined) [Gemifloxacin mesylate] (20 µM): 0.126. Turning to `C=CCOc1ccc(CC(=O)O)cc1Cl` [Alclofenac] (20 µM), the growth worked out at 0.98. For `C[C@]12CC[C@H]3[C@@H](CCC4=CC(=O)CC[C@@]43C)[C@@H]1CC[C@@H]2C(=O)CO` [Deoxycorticosterone] (20 µM), the growth turned out to be 1.02.

Consider `CCCC(CCC)C(=O)O[C@H]1C[C@H]2CC[C@@H](C1)[N+]2(C)C` [Anisotropine Methylbromide] (20 µM), for which the growth amounted to 0.99. For `Cc1cn(-c2cc(NC(=O)c3ccc(C)c(Nc4nccc(-c5cccnc5)n4)c3)cc(C(F)(F)F)c2)cn1` [Nilotinib] (20 µM), the growth is 1.11. With `OCCN1CCN(CC/C=C2/c3ccccc3Sc3ccc(C(F)(F)F)cc32)CC1` [Flupentixol dihydrochloride cis-(Z)] (20 µM), the growth is 0.968.

Turning to `N#Cc1cc(NC(=O)C(=O)O)c(Cl)c(NC(=O)C(=O)O)c1` [Lodoxamide] (20 µM), the growth turned out to be 1.01. As for `O=P(O)(O)C(Cl)(Cl)P(=O)(O)O` [Clodronate disodium] (20 µM), the growth was determined as 1.02. Turning to `CC(=O)N[C@@H](CCC(N)=O)C(=O)O` [Acetyl-L-glutamine] (20 µM), the growth is 0.977. In the case of `CC(=O)N(CC(O)CO)c1c(I)c(C(=O)NCC(O)CO)c(I)c(C(=O)NCC(O)CO)c1I` (centres undefined) [Iohexol] (20 µM), the growth came to 1.04. `Cc1cc2nc3c(=O)[nH]c(=O)nc-3n(C[C@H](O)[C@H](O)[C@H](O)CO)c2cc1C` [Riboflavine] (20 µM): the growth came to 0.997. On to `CC(=O)CC(c1ccc([N+](=O)[O-])cc1)c1c(O)c2ccccc2oc1=O` (centres undefined) [Acenocoumarol] (20 µM), for which the growth came out at 1.02. For the compound `O=C1CCc2ccc(OCCCCN3CCN(c4cccc(Cl)c4Cl)CC3)cc2N1` [Aripiprazole] (20 µM), the growth worked out at 0.979.

Turning to `Nc1nc(/C(=C/CC(=O)O)C(=O)N[C@@H]2C(=O)N3C(C(=O)O)=CCS[C@H]23)cs1` [Ceftibuten] (20 µM), the growth came to 1.14. On the same count and under the same terms, the same measure for `C=C(CC)C(=O)c1ccc(OCC(=O)O)c(Cl)c1Cl` [Ethacrynic acid] (20 µM): 1.01; for `C[C@H](N[C@@H](CCc1ccccc1)C(=O)O)C(=O)N1CCC[C@H]1C(=O)O` [Enalaprilat dihydrate] (20 µM): 0.996; for `O=C1c2ccccc2S(=O)(=O)N1CCCCN1CCN(c2ncccn2)CC1` [Ipsapirone] (20 µM): 0.973.

For `Cn1c(=O)c2c(ncn2CC2OCCO2)n(C)c1=O` [Doxofylline] (20 µM), the growth is 0.973.

For the origin of these results see the supplement of paper PMC12494721.
